# A number with no mark means an inactive call. Records with an inconclusive call do not appear. Entries that show only a call come without a potency. The source made the active and inactive calls. Calls follow the shape of the dose curve; as a rule, active = well fitted curve in the direction sought with a large enough effect; inconclusive = small, poorly fitted or top-dose-only effect, or another doubt; inactive = no such curve, though single readings can be large; an effect the other way counts as inactive or inconclusive.
# Experiments:
# [1] = biological target: Rap guanine nucleotide exchange factor 3 (Homo sapiens) (UniProt O95398); assay: Confirmatory qHTS for antagonist of cAMP-regulated guanine nucleotide exchange factor 3 (EPAC1) (AID 1645880); also: nearly all actives have a fitted effect of over 55% in size; also: potency is read from the fitted curve at half-maximal effect
# How it was run: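 Released BODIPY-GDP fluoresces less than Rap1-bound BODIPY-GDP; the signal is followed at 480/540 nm at 5-min intervals over 30 min, after 5 min at room temperature. Reactions contain 100 nM EPAC1, 250 nM RAP1B-BODIPY-GDP and 50 uM GDP; results are normalized to ATA and DMSO.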
# [2] = biological target: Rap guanine nucleotide exchange factor 4 (Homo sapiens) (UniProt Q8WZA2); assay: Confirmatory qHTS for agonist of cAMP-regulated guanine nucleotide exchange factor 4 (EPAC2) (AID 1645884);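 also: nucleotide exchange releases bodipy-GDP from Rap1 and this lowers its fluorescence; nearly all actives have a fitted effect of over 65% in size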; also: potency is read from the fitted curve at half-maximal effect
# [3] = biological target: Rap guanine nucleotide exchange factor 4 (Homo sapiens) (UniProt Q8WZA2); assay: Confirmatory qHTS for antagonist of cAMP-regulated guanine nucleotide exchange factor 4 (EPAC2) (AID 1645885); also: nearly all actives have a fitted effect of over 25% in size
# [4] = biological target: Rap guanine nucleotide exchange factor 3 (Homo sapiens) (UniProt O95398); assay: Counterscreen qHTS for antagonist of cAMP-regulated guanine nucleotide exchange factor 3 (EPAC1) (AID 1645888)
# How it was run: (§1)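 Measured: fluorescence of BODIPY-GDP bound to Rap1B, which falls as exchange proceeds. Conditions include 50 uM competing GDP, 5 and 30 min reads, and a later cAMP challenge for antagonist detection.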
# [5] = biological target: Rap guanine nucleotide exchange factor 3 (Homo sapiens) (UniProt O95398); assay: Counterscreen qHTS for agonist of cAMP-regulated guanine nucleotide exchange factor 3 (EPAC1) (AID 1645889); also: nearly all actives have a fitted effect of over 40% in size; also: potency is read from the fitted curve at half-maximal effect
# How it was run: as §1
# [6] = biological target: Rap guanine nucleotide exchange factor 3 (Homo sapiens) (UniProt O95398); assay: Confirmatory qHTS for agonist of cAMP-regulated guanine nucleotide exchange factor 3 (EPAC1) (AID 1645881); also: nearly all actives have a fitted effect of over 75% in size; also: potency is read from the fitted curve at half-maximal effect;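 as to activation: EPAC1 catalysed release of BODIPY-GDP from Rap1B seen as fluorescence loss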
# [7] = biological target: Cytochrome P450 3A4 (Homo sapiens) (UniProt P08684); assay: qHTS Assay for Activators of Cytochrome P450 3A4 (AID 885); also: nearly all actives have a fitted effect of over 65% in size
# How it was run: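 CYP3A4 activity: Luciferin-PPXE O-dealkylation, 25uM substrate, 200mM KPO4, RT throughout. Read-out is luciferase luminescence; higher values reflect activation.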
# [8] = Confirmation and Secondary Assay for Modulators of Hemoglobin Beta Chain Splicing at IVS2 654 locus (AID 910);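 also: potency is read from the fitted curve at half-maximal effect; potency of activators that raise GFP signal by restoring correct splicing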
# How it was run: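 HeLa cells stably carrying EGFP interrupted by mutant beta-globin IVS2-654 intron (CMV-driven) were treated with compound for 2 days at 37C; corrected splicing was scored as total peak GFP intensity per well (488 nm excitation, 500-520 nm emission).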
# [9] = Confirmation and Secondary Assay for Modulators of Hemoglobin Beta Chain Splicing at IVS2 705 locus (AID 930);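 also: HeLa cells stably expressing the EGFP-705 splicing reporter; GFP fluorescence per well restored by corrected splicing of the IVS2-705 intron in EGFP; series mostly up to about 46 µM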
# How it was run: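 HeLa cells stably carrying EGFP interrupted by mutant beta-globin intron 2 (IVS2-705) treated 2 days at 37C with compound; 500 nM antisense PNA as control. Correct splicing read as total peak GFP intensity per well by laser-scanning cytometry.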
# [10] = biological target: Ubiquitin carboxyl-terminal hydrolase 1 (Homo sapiens) (UniProt O94782); assay: Inhibitors of USP1/UAF1: Pilot qHTS (AID 504865); also: potency is read from the fitted curve at half-maximal effect; nearly all actives have a fitted effect of over 35% in size
# How it was run: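 Enzyme-free wells gave the negative control, while test wells held 1nM USP1/UAF1 preincubated with compound for 15 min at room temperature. Ub-Rho at 150nM final started the reaction, and fluorescence at 480/540 nm was recorded kinetically.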
# [11] = biological target: Tumor susceptibility gene 101 protein (Homo sapiens) (UniProt Q99816); assay: qHTS Assay for Iinhibitors of HIV-1 Budding by Blocking the Interaction of PTAP/TSG101: Hit Validation (AID 651600); also: potency is read from the fitted curve at half-maximal effect; nearly all actives have a fitted effect of over 70% in size
# How it was run: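 Measuring PTAP–Tsg101 interaction by FP: protein at 10 uM and fluorescent peptide at 50 nM (final), buffer 10 mM HEPES pH 7.5 with 0.15 M NaCl, 3 mM EDTA, 0.1 mM TCEP, 0.01% Tween 20; 20 min incubation, r.t.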
# [12] = biological target: Cytochrome P450 3A4 (Homo sapiens) (UniProt P08684); assay: qHTS Assay for Inhibitors and Substrates of Cytochrome P450 3A4 (AID 884); also: potency is read from the fitted curve at half-maximal effect; nearly all actives have a fitted effect of over 50% in size
# How it was run: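 Luminescent readout of luciferin produced by CYP3A4 (20 nM) dealkylation of Luciferin-PPXE, 25 uM (its KM). NADPH-driven reaction ran 60 min at RT after 10 min compound preincubation; data scaled to 57 uM ketoconazole as 100% inhibition.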
# Sequence of Rap guanine nucleotide exchange factor 3 (Homo sapiens) (O95398 whole entry, looked up): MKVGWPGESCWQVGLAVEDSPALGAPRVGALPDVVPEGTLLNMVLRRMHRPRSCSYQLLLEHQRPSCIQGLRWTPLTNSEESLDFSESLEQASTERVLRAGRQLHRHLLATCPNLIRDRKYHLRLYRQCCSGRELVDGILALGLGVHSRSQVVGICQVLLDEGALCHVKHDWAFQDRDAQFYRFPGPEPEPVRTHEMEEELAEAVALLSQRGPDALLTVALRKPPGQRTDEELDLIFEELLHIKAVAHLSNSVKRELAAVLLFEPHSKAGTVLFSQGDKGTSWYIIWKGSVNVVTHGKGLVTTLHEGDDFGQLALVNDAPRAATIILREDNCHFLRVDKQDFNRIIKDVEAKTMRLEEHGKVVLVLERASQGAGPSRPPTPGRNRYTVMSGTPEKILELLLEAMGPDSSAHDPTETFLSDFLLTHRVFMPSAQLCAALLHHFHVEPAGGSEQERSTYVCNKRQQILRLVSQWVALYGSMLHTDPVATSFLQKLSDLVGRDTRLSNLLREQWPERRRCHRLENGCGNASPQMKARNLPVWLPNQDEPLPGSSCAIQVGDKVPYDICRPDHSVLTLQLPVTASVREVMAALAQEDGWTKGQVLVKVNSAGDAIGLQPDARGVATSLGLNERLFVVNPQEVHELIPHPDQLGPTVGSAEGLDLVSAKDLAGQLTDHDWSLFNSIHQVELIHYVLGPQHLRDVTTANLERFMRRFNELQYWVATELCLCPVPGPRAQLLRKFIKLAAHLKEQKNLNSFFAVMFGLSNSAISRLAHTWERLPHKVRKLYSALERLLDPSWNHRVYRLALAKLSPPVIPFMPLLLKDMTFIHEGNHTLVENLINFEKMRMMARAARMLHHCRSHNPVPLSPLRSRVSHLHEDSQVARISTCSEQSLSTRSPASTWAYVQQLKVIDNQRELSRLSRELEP
# Sequence of Cytochrome P450 3A4 (Homo sapiens) (P08684 whole entry, looked up): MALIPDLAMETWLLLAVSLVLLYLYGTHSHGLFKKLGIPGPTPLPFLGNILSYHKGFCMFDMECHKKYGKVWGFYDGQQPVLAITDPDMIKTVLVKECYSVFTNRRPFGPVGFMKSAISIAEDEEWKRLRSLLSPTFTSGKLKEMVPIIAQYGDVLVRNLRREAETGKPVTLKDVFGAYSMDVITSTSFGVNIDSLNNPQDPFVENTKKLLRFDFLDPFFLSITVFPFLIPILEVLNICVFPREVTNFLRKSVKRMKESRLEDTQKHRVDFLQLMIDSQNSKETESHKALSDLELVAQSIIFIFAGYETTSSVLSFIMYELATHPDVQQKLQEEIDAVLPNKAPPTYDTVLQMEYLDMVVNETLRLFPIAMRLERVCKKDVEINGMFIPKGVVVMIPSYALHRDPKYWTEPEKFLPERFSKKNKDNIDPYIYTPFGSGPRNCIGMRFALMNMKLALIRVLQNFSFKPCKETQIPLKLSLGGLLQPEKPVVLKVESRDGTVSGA
# Sequence of Rap guanine nucleotide exchange factor 4 (Homo sapiens) (Q8WZA2 whole entry, looked up): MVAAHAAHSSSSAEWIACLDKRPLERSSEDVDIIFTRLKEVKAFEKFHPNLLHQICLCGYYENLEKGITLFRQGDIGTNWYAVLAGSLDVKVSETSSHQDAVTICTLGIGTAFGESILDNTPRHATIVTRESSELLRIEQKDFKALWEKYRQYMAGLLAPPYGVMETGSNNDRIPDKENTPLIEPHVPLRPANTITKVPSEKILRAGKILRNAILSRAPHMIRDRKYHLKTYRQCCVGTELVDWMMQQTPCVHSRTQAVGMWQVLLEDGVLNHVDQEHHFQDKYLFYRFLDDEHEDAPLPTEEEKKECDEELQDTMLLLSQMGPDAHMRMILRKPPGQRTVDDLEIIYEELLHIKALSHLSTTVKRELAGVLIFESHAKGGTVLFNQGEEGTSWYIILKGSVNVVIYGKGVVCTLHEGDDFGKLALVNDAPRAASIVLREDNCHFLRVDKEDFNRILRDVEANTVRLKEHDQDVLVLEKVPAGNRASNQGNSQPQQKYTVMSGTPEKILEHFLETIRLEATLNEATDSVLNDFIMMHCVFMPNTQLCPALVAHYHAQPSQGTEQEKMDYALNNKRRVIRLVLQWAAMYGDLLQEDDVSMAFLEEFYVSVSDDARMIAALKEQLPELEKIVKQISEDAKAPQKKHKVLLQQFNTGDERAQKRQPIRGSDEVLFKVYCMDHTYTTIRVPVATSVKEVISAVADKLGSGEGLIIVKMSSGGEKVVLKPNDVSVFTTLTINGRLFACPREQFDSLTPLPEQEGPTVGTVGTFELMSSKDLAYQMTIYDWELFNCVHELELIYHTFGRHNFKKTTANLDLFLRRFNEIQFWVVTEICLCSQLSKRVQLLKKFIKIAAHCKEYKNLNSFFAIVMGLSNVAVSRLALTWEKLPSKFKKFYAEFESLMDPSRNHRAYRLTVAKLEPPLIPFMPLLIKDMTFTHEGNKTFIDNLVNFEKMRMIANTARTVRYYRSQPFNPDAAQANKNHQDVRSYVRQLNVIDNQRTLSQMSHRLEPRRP
# Sequence of Ubiquitin carboxyl-terminal hydrolase 1 (Homo sapiens) (O94782 whole entry, looked up): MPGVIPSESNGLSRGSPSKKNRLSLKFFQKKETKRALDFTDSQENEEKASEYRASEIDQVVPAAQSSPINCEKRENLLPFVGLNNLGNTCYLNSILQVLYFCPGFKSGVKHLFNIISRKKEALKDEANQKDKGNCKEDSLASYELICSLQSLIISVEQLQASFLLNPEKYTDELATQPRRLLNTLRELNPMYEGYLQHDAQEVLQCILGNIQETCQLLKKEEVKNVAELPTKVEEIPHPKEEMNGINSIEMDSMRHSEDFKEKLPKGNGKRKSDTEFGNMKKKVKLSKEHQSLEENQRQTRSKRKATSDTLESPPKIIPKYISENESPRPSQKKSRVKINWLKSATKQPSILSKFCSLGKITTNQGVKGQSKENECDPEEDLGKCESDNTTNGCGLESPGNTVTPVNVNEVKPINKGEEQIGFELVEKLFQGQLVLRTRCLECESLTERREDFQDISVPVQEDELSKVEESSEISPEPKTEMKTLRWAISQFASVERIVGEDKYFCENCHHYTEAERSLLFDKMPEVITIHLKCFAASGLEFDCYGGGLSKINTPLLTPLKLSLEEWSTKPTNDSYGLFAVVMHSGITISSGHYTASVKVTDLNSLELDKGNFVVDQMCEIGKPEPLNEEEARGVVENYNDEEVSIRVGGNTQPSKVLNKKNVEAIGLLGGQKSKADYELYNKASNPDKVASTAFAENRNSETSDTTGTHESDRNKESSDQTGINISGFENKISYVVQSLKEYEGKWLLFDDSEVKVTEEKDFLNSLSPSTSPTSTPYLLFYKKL
# Sequence of Tumor susceptibility gene 101 protein (Homo sapiens) (Q99816 whole entry, looked up): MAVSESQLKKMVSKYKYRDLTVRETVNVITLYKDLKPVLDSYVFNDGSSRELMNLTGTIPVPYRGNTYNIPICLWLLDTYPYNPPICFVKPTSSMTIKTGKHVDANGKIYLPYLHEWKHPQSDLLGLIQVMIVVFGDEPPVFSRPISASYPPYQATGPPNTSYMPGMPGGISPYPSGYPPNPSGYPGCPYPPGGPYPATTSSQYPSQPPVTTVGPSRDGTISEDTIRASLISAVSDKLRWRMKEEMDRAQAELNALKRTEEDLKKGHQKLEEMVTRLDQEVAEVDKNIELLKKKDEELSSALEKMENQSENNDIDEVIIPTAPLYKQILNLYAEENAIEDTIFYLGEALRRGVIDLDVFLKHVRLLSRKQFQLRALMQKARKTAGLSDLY
compound,measurement,setting,value
O=[N+]([O-])c1ccc(N2CCCCCC2)c2nonc12,Potency,[1],inactive
same,Potency,[2],100 µM (active)
same,Potency,[3],inactive
same,outcome,[4],inactive
same,Potency,[5],25.1 µM (active)
COC1C(C)OC(OC2CC(C)(O)Cc3cc4c(c(O)c32)C(=O)c2c(O)cc3c(c2C4=O)OC2OC3(C)C(O)C(N(C)C)C2O)C(OC)C1(C)OC (stereo not given),Potency,[1],inactive
same,activation,[2],"18.7% [at 17.1 µM, percent relative to cAMP agonist control]"
same,"activity change, negative = inhibition",[3],15.2% [at 12.7 µM]
same,"activity change, negative = inhibition",[4],87.2% [at 30.8 µM]
CCCCNC(=O)c1c(N)n(CCCOC)c2nc3ccccc3nc12,Potency,[1],84.9 µM (active)
same,Potency,[6],inactive
same,Potency,[2],inactive
same,outcome,[4],inactive
COC1C(OC(=O)c2ccc(C)[nH]2)C(O)C(Oc2ccc3c(O)c(NC(=O)c4ccc(O)c(CC=C(C)C)c4)c(=O)oc3c2Cl)OC1(C)C (stereo not given),Potency,[1],30.1 µM (active)
same,Potency,[6],inactive
same,Potency,[2],inactive
same,Potency,[5],inactive
COc1ccccc1-n1c(-c2cccs2)nc2ccccc2c1=O,Potency,[1],inactive
same,Potency,[6],inactive
same,Potency,[3],inactive
same,outcome,[4],inactive
Cc1cc(=O)oc2cc(OCC(=O)N3CCC(C(=O)O)(c4ccccc4)CC3)ccc12,Potency,[1],75.7 µM (active)
same,Potency,[6],inactive
same,Potency,[2],inactive
same,outcome,[4],inactive
CC(C)=CCCC1(C)C=Cc2c(O)c3c(c(CC=C(C)C)c2O1)OC12C(=CC4CC1C(C)(C)OC2(C/C=C(/C)C(=O)O)C4=O)C3=O (stereo not given),Potency,[7],inactive
same,Potency,[8],inactive
same,Potency,[9],inactive
same,Potency,[10],20 µM (active)
same,Potency,[1],19.8 µM (active)
same,Potency,[6],inactive
same,Potency,[2],inactive
CC(C)C/C(=N/O)c1cn(C)c2ccccc12,Potency,[1],inactive
same,Potency,[6],inactive
same,Potency,[2],inactive
same,outcome,[4],inactive
same,Potency,[5],inactive
CC(C)CCn1c(=O)c(C(=O)Nc2ccccc2S(N)(=O)=O)c(O)c2ccccc21,Potency,[1],75.7 µM (active)
same,Potency,[6],inactive
same,Potency,[2],inactive
same,outcome,[4],inactive
same,Potency,[5],inactive
O=C(c1ccco1)c1cn(Cc2ccccc2)c2ccccc12,Potency,[1],inactive
same,Potency,[6],inactive
same,Potency,[2],inactive
same,outcome,[4],inactive
same,Potency,[5],inactive
O=[N+]([O-])c1ccc(NCc2ccccc2)c2nonc12,Potency,[11],1.03 µM (active)
same,Potency,[1],inactive
same,Potency,[6],8.91 µM (active)
same,Potency,[2],100 µM (active)
same,Potency,[3],inactive
same,Potency,[5],22.4 µM (active)
COC(=O)C1=C(c2cc3ccccc3s2)C[C@@H]2CC[C@H]1N2C(=O)NCc1ccc(C(F)(F)F)cc1,Potency,[1],inactive
same,Potency,[6],inactive
same,Potency,[2],inactive
same,Potency,[3],inactive
same,Potency,[5],inactive
Cc1ccc(-n2c(O)c(/C=C/C=Nc3ccccc3)c(=O)[nH]c2=O)cc1,Potency,[1],inactive
same,Potency,[6],inactive
same,Potency,[2],inactive
same,outcome,[4],inactive
same,Potency,[5],44.7 µM (active)
CC[C@@]1(O)CC(O)c2c(cc3c(c2O)C(=O)c2c(O)ccc(O)c2C3=O)C1C(=O)OC (stereo not given in full),Potency,[12],7.94 µM (active)
same,Potency,[7],inactive
same,Potency,[8],12.6 µM (active)
same,Potency,[10],22.4 µM (active)
same,Potency,[1],inactive
same,Potency,[6],inactive
same,Potency,[2],inactive
same,Potency,[3],inactive
COC(=O)N1C(c2ccccc2)C1c1ccccc1 (stereo not given),Potency,[1],inactive
same,Potency,[6],inactive
same,activation,[2],"10.2% [at 17.1 µM, percent relative to cAMP agonist control]"
same,"activity change, negative = inhibition",[4],4.2% [at 30.8 µM]

# Source: PubChem BioAssay (NCATS)
